Measured values as given in PubChem BioAssay (Tox21).
Results filed as inconclusive are left out. Calls of active or inactive are those of the source. Calls follow the shape of the dose curve; as a rule, active = well fitted curve in the direction sought with a large enough effect in the repeat runs; inconclusive = weak or mixed curves; inactive = no such curve, though single readings can be large; an effect the other way counts as inactive or inconclusive.

What was measured:
[1] = Human pregnane X receptor (PXR) small molecule agonists, qHTS cell viability counter screen (AID 1346977); also: nearly all actives have a fitted effect of over 50% in size; also: potency is read from the fitted curve at half-maximal effect
Procedure, shortened: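 Readout is CellTiter-Fluor fluorescence from PXR-Luc HepG2 cells. Plated cells rested 5hr, then were treated with compounds for 24hr at 37C and 5% CO2, with reagent present during the last hour.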

[2] = Caspase-3/7 induction in CHO-K1 cells by small molecules, qHTS cell viability counter screen (AID 1346979); also: nearly all actives have a fitted effect of over 35% in size; also: potency is read from the fitted curve at half-maximal effect
Procedure, shortened: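 To flag cytotoxic compounds, treated CHO-K1 wild-type cells were given CellTiter-Fluor at 16hr and read fluorescently after 1hr at 37C; the caspase-3/7 luminescence was measured in these same wells.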

[3] = Caspase-3/7 induction in HepG2 cells by small molecules, qHTS cell viability counter screen (AID 1346981); also: nearly all actives have a fitted effect of over 30% in size; also: potency is read from the fitted curve at half-maximal effect
Procedure, shortened: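 Steps: seed 2,000 HepG2 cells per well; incubate 5 hr at 37 C; pin-add compounds in DMSO; incubate 16 hr; add CellTiter-Fluor; after 1 hr at 37 C and 5% CO2, read fluorescence.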

[4] = target: Nuclear receptor subfamily 1 group I member 2 (Rattus norvegicus) (UniProt Q9R1A7); test: Rat pregnane X receptor (rPXR) activation by small molecules, qHTS assay (AID 1346983); settings: rPXR luciferase reporter cells, One-Glo luminescence, 24 h; max activation: active compounds read high; also: nearly all actives have a fitted effect of over 20% in size
Procedure, shortened: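 Cell-based rPXR activation assay: rPXR cells, 2,000 per well, rested 5hr at 37 C, then exposed to compounds in DMSO for 24 hr at 37 C. Luciferase activity read by One-Glo luminescence after 30 min at room temperature.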

[5] = Caspase-3/7 induction in CHO-K1 cells by small molecules, qHTS assay (AID 1346980); also: nearly all actives have a fitted effect of over 15% in size
Procedure, shortened: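 Wild-type CHO-K1 cells exposed to compounds for 17hr at 37 C, 5% CO2. Caspase-3/7 activity then measured by Caspase-Glo 3/7 luminescence after 30min at room temperature.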

[6] = target: Nuclear receptor subfamily 1 group I member 2 (Homo sapiens) (UniProt O75469); test: Human pregnane X receptor (PXR) small molecule agonists, qHTS assay (AID 1346982); also: nearly all actives have a fitted effect of over 35% in size; also: potency is read from the fitted curve at half-maximal effect
Procedure, shortened: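 Agonist mode qHTS: PXR-Luc HepG2 cells plated 5 hr before DMSO-dissolved compounds were pinned in, cultured 24 hr at 37 C, 5% CO2; ONE-Glo luminescence readout.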

[7] = target: Nuclear receptor subfamily 1 group I member 2 (Homo sapiens) (UniProt O75469); test: CYP3A4 induction through human pregnane X receptor (PXR) by small molecules, qHTS assay (AID 1346984); also: nearly all actives have a fitted effect of over 40% in size
Procedure, shortened: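 Steps: seed DPX-2 cells, 5 hr at 37C; pin-transfer compounds; 24 hr at 37C; add Luciferin-IPA (3uM final), 3 hr at 37C; add One-Glo, 30 min RT; read luminescence.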

[8] = target: Cytochrome P450 2D6 (Homo sapiens) (UniProt P10635); test: Cytochrome P450 Family 2 Subfamily D Member 6 (CYP2D6) small molecule antagonists: luciferase reporter qHTS assay (AID 1671196); also: nearly all actives have a fitted effect of over 50% in size; also: potency is read from the fitted curve at half-maximal effect
Procedure, shortened: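 P450-Glo format: CYP2D6 converts a proluciferin substrate to luciferin in an NADPH-driven reaction lasting 1 h at room temperature. Light output, proportional to CYP2D6 activity, reflects interference by test chemicals.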

[9] = Caspase-3/7 induction in HepG2 cells by small molecules, qHTS assay (AID 1346978); also: nearly all actives have a fitted effect of over 15% in size
Procedure, shortened: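 Wild-type HepG2 cells, 2,000/well, settled 5 hr at 37 C and 5% CO2, then compound-treated for 17 hr; caspase-3/7 activity read by luminescent Caspase-Glo 3/7 after 30 min at room temperature.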

[10] = target: Nuclear receptor subfamily 1 group I member 2 (Homo sapiens) (UniProt O75469); test: Human pregnane X receptor (PXR) activation by small molecules, qHTS assay (AID 1346985); also: nearly all actives have a fitted effect of over 40% in size; also: potency is read from the fitted curve at half-maximal effect
Procedure, shortened: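 DPX-2 cells (HepG2 co-transfected with a PXR response element and a CYP3A4-promoter luciferase construct) were seeded at 2,000 per well, rested 5 hr at 37C, then exposed to DMSO-dissolved compounds for 24 hr. Activation was read as luciferase luminescence.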
% is scaled to controls: 0 for no effect and ±100 for the full control effect.

Sequence of Nuclear receptor subfamily 1 group I member 2 (Rattus norvegicus) (Q9R1A7 whole entry, looked up): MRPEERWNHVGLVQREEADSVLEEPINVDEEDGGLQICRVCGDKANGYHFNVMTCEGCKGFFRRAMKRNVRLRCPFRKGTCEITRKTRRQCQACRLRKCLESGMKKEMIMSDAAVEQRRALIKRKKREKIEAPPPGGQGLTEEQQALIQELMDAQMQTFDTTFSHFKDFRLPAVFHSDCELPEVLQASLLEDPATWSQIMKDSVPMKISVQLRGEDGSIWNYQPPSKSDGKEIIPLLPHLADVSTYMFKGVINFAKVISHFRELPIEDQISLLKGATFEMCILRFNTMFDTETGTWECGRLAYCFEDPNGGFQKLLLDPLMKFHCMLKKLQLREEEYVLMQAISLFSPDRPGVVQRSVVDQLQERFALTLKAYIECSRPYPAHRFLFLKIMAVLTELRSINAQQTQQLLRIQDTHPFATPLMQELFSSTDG
Sequence of Cytochrome P450 2D6 (Homo sapiens) (P10635 whole entry, looked up): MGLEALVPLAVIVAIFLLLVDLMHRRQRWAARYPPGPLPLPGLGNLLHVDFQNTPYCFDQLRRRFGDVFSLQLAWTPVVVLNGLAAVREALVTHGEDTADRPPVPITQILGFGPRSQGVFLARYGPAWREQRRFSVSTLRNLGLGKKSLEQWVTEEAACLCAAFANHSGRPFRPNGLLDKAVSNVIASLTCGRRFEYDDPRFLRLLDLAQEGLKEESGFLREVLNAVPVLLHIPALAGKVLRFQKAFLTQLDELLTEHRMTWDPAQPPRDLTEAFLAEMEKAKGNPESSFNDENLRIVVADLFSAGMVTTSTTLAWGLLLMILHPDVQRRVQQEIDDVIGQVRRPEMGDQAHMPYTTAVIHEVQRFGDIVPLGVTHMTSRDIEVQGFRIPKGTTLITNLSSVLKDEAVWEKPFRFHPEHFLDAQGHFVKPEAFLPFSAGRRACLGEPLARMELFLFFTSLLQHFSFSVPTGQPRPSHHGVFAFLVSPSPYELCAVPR
Sequence of Nuclear receptor subfamily 1 group I member 2 (Homo sapiens) (O75469 whole entry, looked up): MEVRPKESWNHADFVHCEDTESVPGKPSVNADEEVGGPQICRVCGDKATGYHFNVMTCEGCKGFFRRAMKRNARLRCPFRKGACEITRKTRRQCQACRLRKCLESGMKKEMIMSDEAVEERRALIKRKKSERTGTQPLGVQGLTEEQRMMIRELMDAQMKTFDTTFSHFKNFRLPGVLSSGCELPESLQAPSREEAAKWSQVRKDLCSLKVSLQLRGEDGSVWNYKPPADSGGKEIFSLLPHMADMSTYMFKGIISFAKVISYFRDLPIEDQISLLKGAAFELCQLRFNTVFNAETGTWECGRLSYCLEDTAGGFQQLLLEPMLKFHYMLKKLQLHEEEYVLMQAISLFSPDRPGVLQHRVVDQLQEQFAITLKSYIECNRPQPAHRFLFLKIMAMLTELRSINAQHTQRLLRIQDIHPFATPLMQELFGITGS

O=C(O)Cc1cc(I)c(Oc2ccc(O)c(I)c2)c(I)c1
inactive: Potency [1] | Potency [2] | Potency [3] | max activation [4] -1.77%

Oc1ccc(Cc2ccccc2)cc1
active: Potency [6] 56.6 µM
inactive: Potency [1] | Potency [5] | Potency [3]

CC1(C)[C@H]2CC[C@]1(C)[C@H](O)C2
inactive: Potency [1] | Potency [2] | Potency [5] | Potency [3] | Potency [6] | max activation [4] -0.529% | Potency [7] | Potency [8]

CCCCCC/C=C/C=O
inactive: Potency [1] | Potency [2] | Potency [5] | Potency [3] | Potency [6] | Potency [8]

C=Cc1c(C)c2cc3[nH]c(cc4nc(cc5nc(cc1[nH]2)C(C)=C5CCC(=O)O)C(CCC(=O)O)=C4C)c(C)c3C=C
inactive: outcome [9] | Potency [6] | max activation [4] -1.27% | Potency [7] | Potency [10]
active: Potency [1] 15 µM | Potency [3] 13.3 µM

Cc1cccc(Oc2ccccc2)c1
inactive: Potency [1] | Potency [2] | Potency [5] | Potency [6]
active: Potency [8] 34.7 µM

Cc1ccc(O)c([C@H](CCN(C(C)C)C(C)C)c2ccccc2)c1
inactive: Potency [2] | Potency [5] | max activation [4] 2.91%
active: Potency [1] 11.9 µM | Potency [8] 3.09 µM

O=C1c2cccc(O)c2C(=O)c2c(O)cc(CO)cc21
inactive: outcome [9] | Potency [3] | Potency [8]
active: Potency [1] 38.6 µM | Potency [6] 8.63 µM

CCOc1ccc(NC(=O)CC(C)=O)cc1
inactive: Potency [1] | Potency [2] | Potency [5] | Potency [3] | Potency [6]
active: Potency [8] 35.6 µM

CCN(CC)CCc1nc(-c2ccccc2)no1
active: Potency [8] 7.76 µM
inactive: Potency [1] | Potency [2] | Potency [5] | Potency [3] | Potency [6] | max activation [4] -0.305% | Potency [7]

O=C(O)/C=C/c1cnc[nH]1
inactive: Potency [1] | Potency [2] | Potency [5] | Potency [3] | Potency [6]

CC(=O)OCCc1ccccc1
inactive: Potency [1] | Potency [2] | Potency [5] | Potency [3] | Potency [6] | Potency [8]

CCCc1ccccc1
inactive: Potency [1] | outcome [9] | Potency [3] | Potency [6] | Potency [8]

CCCCCCCCCCCCC(=O)O
inactive: Potency [1] | outcome [9] | Potency [3] | Potency [8]

Nc1nc(N)c2nc(CNc3ccc(C(=O)N[C@@H](CCC(=O)O)C(=O)O)cc3)cnc2n1
inactive: Potency [1] | Potency [2] | Potency [3]

CCCCCC(CO)CCC (stereo unspecified)
inactive: Potency [1] | Potency [5] | Potency [3] | Potency [6]

O=C1[C@H](CC[C@H](O)c2ccc(F)cc2)[C@@H](c2ccc(O)cc2)N1c1ccc(F)cc1
inactive: Potency [1] | Potency [5] | max activation [4] -2.85% | Potency [7]
active: Potency [2] 29.8 µM | Potency [6] 29.8 µM | Potency [8] 30.9 µM

C=CC(=O)OCCOC(=O)CCC(=O)O
inactive: Potency [1] | Potency [2] | Potency [5] | Potency [6] | Potency [8]

N=C(N=C(N)N)N1CCOCC1
inactive: Potency [1] | Potency [2] | Potency [5] | Potency [3] | Potency [6] | max activation [4] -1.18% | Potency [7] | Potency [10] | Potency [8]

CCCCCCCCCCCCCCCBr
inactive: Potency [1] | Potency [2] | Potency [5] | Potency [3] | Potency [6] | Potency [8]

Cc1ccc2c(ccc3ccccc32)c1
inactive: Potency [1] | Potency [2] | Potency [5] | Potency [3]
active: Potency [6] 54.6 µM

CN1CCC(OC(c2ccccc2)c2ccccc2)CC1
inactive: outcome [9] | Potency [2] | Potency [5] | Potency [3]

Cc1nc2ccccc2n1Cc1ccc(Cl)cc1
active: Potency [2] 7.5 µM | Potency [8] 15.5 µM
inactive: outcome [9] | Potency [3] | max activation [4] -21.8% | Potency [7]

CC(C)(C)c1cc(O)c(C(C)(C)C)cc1O
inactive: outcome [9] | Potency [5]
active: Potency [2] 61.1 µM

CCCCOc1ccc(CC(=O)NO)cc1
active: Potency [8] 15.5 µM
inactive: Potency [5] | Potency [6] | max activation [4] -0.916% | Potency [7] | Potency [10]

CN(C)C/C=C(/c1ccc(Br)cc1)c1cccnc1
inactive: Potency [2] | Potency [5] | max activation [4] -0.374%

C[C@H](CCC(=O)O)[C@H]1CC[C@H]2[C@@H]3[C@H](O)C[C@@H]4C[C@H](O)CC[C@]4(C)[C@H]3CC[C@]12C
inactive: Potency [1] | Potency [6] | max activation [4] -0.524% | Potency [7]
active: Potency [8] 56.6 µM

Cc1cc(O)ccc1N
inactive: outcome [9]
active: Potency [2] 61.4 µM | Potency [6] 61.4 µM | Potency [8] 20.1 µM

O=S1(=O)c2cccc3cccc(c23)N1CCCN1CCN(c2ccc(F)cc2)CC1
active: Potency [6] 4.73 µM | Potency [10] 15.8 µM | Potency [8] 1.55 µM
inactive: outcome [9] | Potency [2] | Potency [5] | Potency [3] | Potency [7]
